Marburg entry = Marburg virus entry inhibition | Marburg virus pseudotype entry/binding inhibition, cell-based | Potency, µM (titrated, usually from 49.2 µM), for the others: at the highest dose activity change, negative = inhibition, usual class: inhibitors | 18,000 compounds, 6.5% hits
Lassa entry = inhibitors of Lassa virus binding or entry into cells; Lassa virus pseudotyped entry inhibition, cell-based qHTS; Potency, µM (titrated, usually from 49.2 µM), inactives show top-dose activity change, negative = inhibition, usual class: inhibitors; 18,000 compounds, 4.1% hits
The depositor's hits bear a star; ? = inconclusive; nt = no result given; ! = not confirmed by another sample; [ ] = remark or other dose. Compounds with a hit are over-represented: about 8.6% of the library has one in this group of screens. Calls come from the whole dose curve; tested in HEK293 cells. % is set by controls: 0 for no effect and ±100 for the full control effect; potency is the fitted concentration of half-maximal effect.

SMILES | Marburg entry | Lassa entry
COc1cc2oc(=O)cc(-c3ccc(-c4cccc(N)c4)cc3)c2c(OC)c1OC | ? | -21%
CCC(=O)O[C@]1(C(=O)CCl)[C@@H](C)C[C@H]2[C@@H]3CCC4=CC(=O)C=C[C@]4(C)[C@@]3(F)[C@@H](O)C[C@@]21C | ? | -26%
CC[C@]1(O)CC(O[C@@H]2CC(N(C)C)C(O)C(C)O2)c2c(cc3c(c2O)C(=O)c2c(O)ccc(O)c2C3=O)C1C(=O)OC (some centres undefined) | ? | -3%
O=[S+]1([O-])N[C@@H]2Cc3ccccc3[C@@H]2Oc2cc(Br)ccc21 | -15% | -16%
COc1ccc(COCC[C@@H]2C[C@@H]3C=CCOP(=O)(O2)O3)cc1 | 13% | -29%
C[N+](C)(CCOc1ccccc1)Cc1cccs1 | 13% | -17%
NCCc1ccc(O)cc1 | 12% | ?
CCN1C(=S)NC(c2ccccc2)C(C(=O)OC)=C1C (centres undefined) | -2%[8.59 µM] | 6%[8.59 µM]
CN(C)CCC=C1c2ccccc2CCc2ccccc21 | 10µM* | ?
COCC(=O)Nc1cc(C(=O)N2CCc3c([nH]c4ccccc34)C2)cc2nc(-c3ccccc3)n(C)c12 | -14% | -13%
CC(=O)C1CC2C=CCOP(=O)(O2)O1 (centres undefined) | ? | 2%
N[C@H](C(=O)O)[C@@H](O)c1ccc(O)c(O)c1 | 1.3µM* | ?
CCC(=O)Nc1ccc(C)c(-c2ccc(C(=O)NCC3CC3)cc2)c1 | 36% | -18%
C[C@@H]1O[C@@H](O[C@H]2CC[C@]3(C=O)C4CC[C@]5(C)[C@@H](C6=CC(=O)OC6)CC[C@]5(O)[C@@H]4CC[C@]3(O)C2)[C@H](O)[C@H](O)[C@H]1O (some centres undefined) | 0.1µM* | 0.11µM*
COc1cc2c3cc1Oc1c(OC)c(OC)cc4c1C(Cc1cccc(c1)Oc1ccc(c(O)c1)CC3N(C)CC2)N(C)CC4 (centres undefined) | -5% | -4%
COc1ccccc1-c1nccc(NCc2cccc(C)c2)n1 | 13µM* | -19%
CC(C)=CCCC1(C)C=Cc2c(O)c3c(c(CC=C(C)C)c2O1)OC12C(=CC4CC1C(C)(C)OC2(C/C=C(/C)C(=O)O)C4=O)C3=O (centres undefined) | 2.8µM* | 5µM*
O=C(O)Cc1ccc(CCNS(=O)(=O)c2ccc(Cl)cc2)cc1 | 9% | 4%
COc1cccc2c1CCCC2CCCN1CCN(C2CCCCC2)CC1 (centres undefined) | 13µM* | 22µM*!
CCC(N)C(O)c1ccc(O)c(O)c1 (centres undefined) | -3% | 9%
CC(C)NC[C@@H](O)COc1ccc(CC(N)=O)cc1 | -24% | 1%
CC12C=CC(=O)C=C1CCC1C2=CCC2(C)C1CC[C@@H]2C(=O)CN1CCN(c2cc(N3CCCC3)nc(N3CCCC3)n2)CC1 (some centres undefined) | 18µM*! | 4%
O=c1oc2ccccc2c2c1[C@H]1O[C@](c3ccsc3)(Cc3ccccc31)O2 | 9%[8.59 µM] | 2%[8.59 µM]
CC(C)c1ccc(CN2CCC3(CCC(CNC(=O)c4ccn(C)n4)O3)CC2)cc1 (centres undefined) | ? | -16%
O=C(NN=C1C[C@@H](O)[C@H](O)[C@H]2[C@@H]3C(=O)N(C4CCCCC4)C(=O)[C@@H]3CC[C@@H]12)OCc1ccccc1 | -13%[8.59 µM] | -16%[8.59 µM]
SMILES | Marburg entry | Lassa entry
CC(C)(C)CC(C)(C)c1ccc(O)cc1 | 45µM*! | ?
O=C(Nc1cc(C(=O)Nc2ccc(S(=O)(=O)O)cc2S(=O)(=O)O)cc(C(=O)Nc2ccc(S(=O)(=O)O)cc2S(=O)(=O)O)c1)Nc1cc(C(=O)Nc2ccc(S(=O)(=O)O)cc2S(=O)(=O)O)cc(C(=O)Nc2ccc(S(=O)(=O)O)cc2S(=O)(=O)O)c1 | -23% | -5%
O=c1[nH]c2ccccc2n1C1CCN(Cc2ccc(-c3[nH]c4cc5ncnc5cc4nc3-c3ccccc3)cc2)CC1 | 7.1µM* | 18µM*
CCn1c(=O)[nH]c2ccccc21 | 8% | -2%
COc1ccccc1CN1CCC(n2cc(C(=O)N3CCCCC3)nn2)CC1 | 11% | -6%
COc1cccc(C(=O)N(Cc2cc3ccc(C)cc3nc2N(C)C)C2CC2)c1OC | 4µM* | 5µM*
CN1[C@@H](CC(=O)c2ccccc2)CCC[C@H]1C[C@H](O)c1ccccc1 | 28µM* | ?
CCc1ccccc1OC[C@@H](O)CN[C@H]1CCCc2ccccc21 | 8.9µM* | 28µM*
CC1O[C@@H](O[C@@H]2C(O)C[C@H](O[C@@H]3C(O)C[C@@H](OC4CC[C@@]5(C)C6CC(O)[C@@]7(C)C(C8=CC(=O)OC8)CC[C@@]7(O)C6CC[C@@H]5C4)OC3C)OC2C)CC(O)[C@H]1O (some centres undefined) | 0.56µM* | 1µM*
COc1cc([C@@H](NC(=O)C(F)(F)F)C2CCCCC=C2c2ccccc2)cc(OC)c1OC (some centres undefined) | 10%[8.59 µM] | ?
Cc1cc(OCCOCC[N+](C)(C)Cc2ccccc2)ccc1C(C)(C)CC(C)(C)C | 22µM* | 25µM*
O=C(O)[C@@H]1C[C@H](CP(=O)(O)O)CCN1 | 8% | 19%
CC1=C(C(=O)Nc2cc(Cl)c3[nH]ncc3c2)C(c2ccc(C(F)(F)F)cc2)CC(=O)N1 (centres undefined) | -33% | -20%
COC(=O)CC=C[C@@H](C)[C@@H](C=NOCC[C@@H]1C=C[C@H](OC(C)=O)[C@@H](COC(C)=O)O1)NS(=O)(=O)c1ccc(C)cc1 | 53%[8.59 µM] | -19%[8.59 µM]
COCCOC(=O)C1=C(C)NC(C)=C(C(=O)OC(C)C)[C@H]1c1cccc([N+](=O)[O-])c1 | -2%[17.8 µM] | -6%[17.8 µM]
Cc1ccc(C(=O)NC2CC2)cc1-c1ccc2[nH]ncc2c1 | -9% | nt
C#CCCCON=C1C[C@@H](O)[C@H](O)[C@H]2[C@@H]3C(=O)N(Cc4ccc5c(c4)OCO5)C(=O)[C@@H]3CC[C@H]12 | ? | 3%[8.59 µM]
Clc1ccccc1C(c1ccccc1)(c1ccccc1)n1ccnc1 | 11µM* | 13µM*
O=C(Cc1ccc(Cl)c(Cl)c1)N1CCCCC1CN1CCCC1 (centres undefined) | 7.9µM* | ?
COc1cccc([C@H]2Oc3ccc(OC)cc3C(=NO[C@H](C)CN3CCCc4nc(C)c(C)cc43)[C@H]2O)c1 | ? | 6%[8.59 µM]
CCOC(=O)NN=C1C[C@@H](O)[C@@H](O)[C@@H]2[C@H]3C(=O)N(Cc4ccc5c(c4)OCO5)C(=O)[C@@H]3CC[C@@H]12 | -2%[8.59 µM] | -3%[8.59 µM]
CC(=O)N1C(=O)NC(C)=C(C#N)C1c1ccccc1 (centres undefined) | -10%[8.59 µM] | 11%[8.59 µM]
CCCCCCN1CCN(C2CN(CCc3ccccc3)S(=O)(=O)C2)CC1 (centres undefined) | 17% | -32%
O=C(NCc1ccncc1)c1cnn(-c2nccc(-c3cccs3)n2)c1C1CC1 | -16% | -2%
CN(C)CC/C=C1/c2ccccc2Sc2ccc(Cl)cc21 | 18µM* | ?
